Measurements as given in PMC7862700, “An all-to-all approach to the identification of sequence-specific readers for epigenetic DNA modifications on cytosine”.

Experiments:
Experiment in all cases: DAPPL (digital affinity profiling via proximity ligation, sequencing); 10 mM Tris-HCl pH 7.5, 50 mM NaCl, 1 mM DTT, 4% glycerol, room temperature, 30 min; GST-TFs on glutathione beads, 16-mer random dsDNA library, 0.1% formaldehyde crosslink after washing; high values mean tight binding
FLI1 = target: T1, FLI1 (Homo sapiens, UniProt Q01543 1-452); details: protein: recombinant; tags: N-terminal GST; dsDNA, one strand shown
T1 sequence: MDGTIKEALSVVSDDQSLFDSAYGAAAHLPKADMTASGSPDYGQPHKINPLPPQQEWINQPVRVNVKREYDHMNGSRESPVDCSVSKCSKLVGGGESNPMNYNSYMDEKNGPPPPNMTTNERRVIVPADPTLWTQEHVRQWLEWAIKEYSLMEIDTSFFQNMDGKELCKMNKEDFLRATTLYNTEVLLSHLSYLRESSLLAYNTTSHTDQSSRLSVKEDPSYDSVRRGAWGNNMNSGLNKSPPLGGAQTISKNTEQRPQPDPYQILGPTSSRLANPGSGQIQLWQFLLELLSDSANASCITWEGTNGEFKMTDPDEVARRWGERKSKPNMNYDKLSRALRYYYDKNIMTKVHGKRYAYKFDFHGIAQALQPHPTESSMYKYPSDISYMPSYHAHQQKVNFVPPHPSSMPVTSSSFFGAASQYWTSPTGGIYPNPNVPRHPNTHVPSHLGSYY
Summary of the method: (§1)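 Binding signal is defined as a hexamer's read frequency for one factor over its frequency for the tag-only sample. To obtain reads, GST-fused human transcription factors were expressed in yeast, captured on glutathione beads, barcoded with DNA and pooled with that sample. Pools met 200 nmole of a 16-mer random double-stranded DNA library in Tris/NaCl/DTT/glycerol buffer for 30 min at room temperature before washing, 0.1% formaldehyde crosslinking, proximity ligation (BsaI/T4 ligase, 1 h, 37 °C), PCR and Illumina NextSeq500 sequencing.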

ELK1 = target: T2, ELK1 (Homo sapiens, UniProt P19419 1-428); details: protein: recombinant; tags: N-terminal GST; dsDNA, one strand shown
T2 sequence: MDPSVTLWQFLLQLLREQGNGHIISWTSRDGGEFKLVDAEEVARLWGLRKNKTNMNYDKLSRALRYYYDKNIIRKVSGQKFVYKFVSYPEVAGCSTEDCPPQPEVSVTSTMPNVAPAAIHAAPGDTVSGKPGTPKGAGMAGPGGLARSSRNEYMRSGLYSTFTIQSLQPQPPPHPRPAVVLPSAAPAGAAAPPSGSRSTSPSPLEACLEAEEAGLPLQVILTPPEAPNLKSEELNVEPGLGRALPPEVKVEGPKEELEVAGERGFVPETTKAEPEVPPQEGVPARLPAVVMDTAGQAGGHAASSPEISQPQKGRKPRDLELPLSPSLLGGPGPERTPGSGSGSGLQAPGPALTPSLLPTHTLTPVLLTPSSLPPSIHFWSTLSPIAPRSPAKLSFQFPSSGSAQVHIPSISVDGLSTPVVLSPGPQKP
Summary of the method: as §1

GABPA = target: T3, GABPA (Homo sapiens, UniProt Q06546 1-454); details: protein: recombinant; tags: N-terminal GST; dsDNA, one strand shown
T3 sequence: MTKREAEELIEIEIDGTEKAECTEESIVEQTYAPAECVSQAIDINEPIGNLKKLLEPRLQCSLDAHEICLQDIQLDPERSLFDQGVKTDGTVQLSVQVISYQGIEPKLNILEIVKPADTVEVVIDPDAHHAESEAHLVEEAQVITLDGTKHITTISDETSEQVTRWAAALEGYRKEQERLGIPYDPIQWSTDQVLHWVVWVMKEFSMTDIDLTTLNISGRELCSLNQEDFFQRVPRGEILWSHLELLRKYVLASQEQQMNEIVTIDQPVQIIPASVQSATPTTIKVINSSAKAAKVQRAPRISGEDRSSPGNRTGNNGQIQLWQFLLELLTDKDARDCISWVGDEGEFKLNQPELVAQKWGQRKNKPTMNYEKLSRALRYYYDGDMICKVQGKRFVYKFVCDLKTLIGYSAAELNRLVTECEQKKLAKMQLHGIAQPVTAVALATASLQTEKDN
Summary of the method: as §1

ERG = target: T4, ERG (Homo sapiens, UniProt P11308 1-479); details: protein: recombinant; tags: N-terminal GST; dsDNA, one strand shown
T4 sequence: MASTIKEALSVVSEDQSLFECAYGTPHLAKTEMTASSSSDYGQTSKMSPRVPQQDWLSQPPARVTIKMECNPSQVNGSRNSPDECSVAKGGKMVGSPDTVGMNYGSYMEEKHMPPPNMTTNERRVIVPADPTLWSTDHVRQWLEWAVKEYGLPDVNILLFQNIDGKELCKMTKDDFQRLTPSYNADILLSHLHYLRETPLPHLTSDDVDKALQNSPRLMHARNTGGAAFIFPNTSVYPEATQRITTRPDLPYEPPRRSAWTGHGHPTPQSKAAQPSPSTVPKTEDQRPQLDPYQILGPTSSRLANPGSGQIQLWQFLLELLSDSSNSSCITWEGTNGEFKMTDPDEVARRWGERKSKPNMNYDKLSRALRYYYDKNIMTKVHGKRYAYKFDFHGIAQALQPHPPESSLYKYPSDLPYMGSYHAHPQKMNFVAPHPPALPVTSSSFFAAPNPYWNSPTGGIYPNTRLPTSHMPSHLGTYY
Summary of the method: as §1

ELF1 = ELF1 (Homo sapiens, UniProt P32519 1-619); details: protein: recombinant; tags: N-terminal GST; dsDNA, one strand shown
Summary of the method: as §1

EHF = target: T5, EHF (Homo sapiens, UniProt Q9NZC4 1-300); details: protein: recombinant; tags: N-terminal GST; dsDNA, one strand shown
T5 sequence: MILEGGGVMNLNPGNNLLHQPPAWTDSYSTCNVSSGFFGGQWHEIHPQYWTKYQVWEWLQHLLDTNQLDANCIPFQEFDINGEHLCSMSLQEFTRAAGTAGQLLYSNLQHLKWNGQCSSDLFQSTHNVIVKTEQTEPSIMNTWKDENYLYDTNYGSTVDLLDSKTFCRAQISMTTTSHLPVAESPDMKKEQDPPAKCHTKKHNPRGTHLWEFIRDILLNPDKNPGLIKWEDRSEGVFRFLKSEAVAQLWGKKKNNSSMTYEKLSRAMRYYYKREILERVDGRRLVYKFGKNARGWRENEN
Summary of the method: as §1

SPI1 = SPI1 (Homo sapiens, UniProt P17947 1-270); details: protein: recombinant; tags: N-terminal GST; dsDNA, one strand shown
Summary of the method: as §1

SPIB = SPIB (Homo sapiens, UniProt Q01892 1-262); details: protein: recombinant; tags: N-terminal GST; dsDNA, one strand shown
Summary of the method: as §1

ELK3 = target: T6, ELK3 (Homo sapiens, UniProt P41970 1-407); details: protein: recombinant; tags: N-terminal GST; dsDNA, one strand shown
T6 sequence: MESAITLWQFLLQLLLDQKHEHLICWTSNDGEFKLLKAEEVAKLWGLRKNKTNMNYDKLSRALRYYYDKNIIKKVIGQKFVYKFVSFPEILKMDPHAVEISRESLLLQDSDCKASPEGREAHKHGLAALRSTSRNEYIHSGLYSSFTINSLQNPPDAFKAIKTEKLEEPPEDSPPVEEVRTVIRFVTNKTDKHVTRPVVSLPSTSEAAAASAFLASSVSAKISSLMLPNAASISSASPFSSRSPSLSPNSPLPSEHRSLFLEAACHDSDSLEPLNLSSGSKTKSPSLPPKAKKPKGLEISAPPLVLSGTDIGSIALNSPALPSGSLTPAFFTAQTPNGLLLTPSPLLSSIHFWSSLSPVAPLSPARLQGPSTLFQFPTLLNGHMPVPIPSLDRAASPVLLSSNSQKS
Summary of the method: as §1

FEV = target: T7, FEV (Homo sapiens, UniProt Q99581 1-238); details: protein: recombinant; tags: N-terminal GST; dsDNA, one strand shown
T7 sequence: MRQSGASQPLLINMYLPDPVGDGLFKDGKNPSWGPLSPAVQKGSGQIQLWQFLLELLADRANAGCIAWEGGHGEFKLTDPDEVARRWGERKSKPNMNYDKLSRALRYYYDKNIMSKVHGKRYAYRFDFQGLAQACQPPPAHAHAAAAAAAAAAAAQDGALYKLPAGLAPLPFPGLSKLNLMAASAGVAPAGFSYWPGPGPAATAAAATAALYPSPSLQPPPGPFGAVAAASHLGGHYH
Summary of the method: as §1

ETV5 = ETV5 (Homo sapiens, UniProt P41161 1-510); details: protein: recombinant; tags: N-terminal GST; dsDNA, one strand shown
Summary of the method: as §1

HSF1 = HSF1 (Homo sapiens, UniProt Q00613 1-529); details: protein: recombinant; tags: N-terminal GST; chain copies: 3; dsDNA, one strand shown
Summary of the method: as §1

SPIC = target: T8, SPIC (Homo sapiens, UniProt Q8N5J4 1-248); details: protein: recombinant; tags: N-terminal GST; dsDNA, one strand shown
T8 sequence: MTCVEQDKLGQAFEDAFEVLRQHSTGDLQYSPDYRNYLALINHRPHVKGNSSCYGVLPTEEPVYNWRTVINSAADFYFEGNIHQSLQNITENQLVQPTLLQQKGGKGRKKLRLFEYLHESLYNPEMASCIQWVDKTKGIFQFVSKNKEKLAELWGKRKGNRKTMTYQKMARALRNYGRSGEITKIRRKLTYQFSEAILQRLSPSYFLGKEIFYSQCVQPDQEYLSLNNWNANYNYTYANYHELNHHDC
Summary of the method: as §1

ELF4 = ELF4 (Homo sapiens, UniProt Q99607 1-663); details: protein: recombinant; tags: N-terminal GST; dsDNA, one strand shown
Summary of the method: as §1

ELK4 = target: T9, ELK4 (Homo sapiens, UniProt P28324-2 1-405); details: protein: recombinant; tags: N-terminal GST; dsDNA, one strand shown
T9 sequence: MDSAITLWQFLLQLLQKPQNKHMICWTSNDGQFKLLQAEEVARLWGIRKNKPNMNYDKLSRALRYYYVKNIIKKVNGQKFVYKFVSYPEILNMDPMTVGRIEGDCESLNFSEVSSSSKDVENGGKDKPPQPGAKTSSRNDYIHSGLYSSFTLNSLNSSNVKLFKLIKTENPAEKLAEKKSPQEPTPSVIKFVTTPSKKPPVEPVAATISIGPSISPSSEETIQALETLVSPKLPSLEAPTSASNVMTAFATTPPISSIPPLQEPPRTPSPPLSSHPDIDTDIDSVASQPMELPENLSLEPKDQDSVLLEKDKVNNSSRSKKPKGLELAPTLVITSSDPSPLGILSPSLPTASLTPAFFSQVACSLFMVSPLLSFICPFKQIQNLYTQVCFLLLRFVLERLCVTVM
Summary of the method: as §1

ETV2 = target: T10, ETV2 (Homo sapiens, UniProt O00321 1-342); details: protein: recombinant; tags: N-terminal GST; dsDNA, one strand shown
T10 sequence: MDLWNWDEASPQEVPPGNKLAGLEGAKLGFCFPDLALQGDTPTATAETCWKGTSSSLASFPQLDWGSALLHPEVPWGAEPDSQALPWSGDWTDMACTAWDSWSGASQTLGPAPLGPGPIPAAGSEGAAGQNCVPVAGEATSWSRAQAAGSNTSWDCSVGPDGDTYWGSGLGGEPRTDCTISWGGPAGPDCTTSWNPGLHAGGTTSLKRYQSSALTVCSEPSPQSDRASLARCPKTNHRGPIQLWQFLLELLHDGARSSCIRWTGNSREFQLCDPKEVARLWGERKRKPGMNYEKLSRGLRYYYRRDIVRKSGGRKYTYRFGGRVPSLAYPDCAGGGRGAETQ
Summary of the method: as §1

ELF3 = target: T11, ELF3 (Homo sapiens, UniProt P78545 1-371); details: protein: recombinant; tags: N-terminal GST; dsDNA, one strand shown
T11 sequence: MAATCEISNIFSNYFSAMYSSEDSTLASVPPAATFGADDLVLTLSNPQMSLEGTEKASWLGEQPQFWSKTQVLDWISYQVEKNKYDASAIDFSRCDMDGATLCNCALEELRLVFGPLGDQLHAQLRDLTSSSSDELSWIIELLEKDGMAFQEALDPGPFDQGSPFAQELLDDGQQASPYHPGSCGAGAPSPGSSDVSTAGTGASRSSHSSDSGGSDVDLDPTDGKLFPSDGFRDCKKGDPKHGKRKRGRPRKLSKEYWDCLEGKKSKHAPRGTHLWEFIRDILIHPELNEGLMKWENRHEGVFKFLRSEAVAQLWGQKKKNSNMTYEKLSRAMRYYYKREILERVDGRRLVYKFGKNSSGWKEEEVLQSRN
Summary of the method: as §1

CRX = CRX (Homo sapiens, UniProt O43186 1-299); details: protein: recombinant; tags: N-terminal GST; dsDNA, one strand shown
Summary of the method: as §1

ETV1 = ETV1 (Homo sapiens, UniProt P50549 1-477); details: protein: recombinant; tags: N-terminal GST; dsDNA, one strand shown
Summary of the method: as §1

Sequence of ETV5 (P41161 whole entry): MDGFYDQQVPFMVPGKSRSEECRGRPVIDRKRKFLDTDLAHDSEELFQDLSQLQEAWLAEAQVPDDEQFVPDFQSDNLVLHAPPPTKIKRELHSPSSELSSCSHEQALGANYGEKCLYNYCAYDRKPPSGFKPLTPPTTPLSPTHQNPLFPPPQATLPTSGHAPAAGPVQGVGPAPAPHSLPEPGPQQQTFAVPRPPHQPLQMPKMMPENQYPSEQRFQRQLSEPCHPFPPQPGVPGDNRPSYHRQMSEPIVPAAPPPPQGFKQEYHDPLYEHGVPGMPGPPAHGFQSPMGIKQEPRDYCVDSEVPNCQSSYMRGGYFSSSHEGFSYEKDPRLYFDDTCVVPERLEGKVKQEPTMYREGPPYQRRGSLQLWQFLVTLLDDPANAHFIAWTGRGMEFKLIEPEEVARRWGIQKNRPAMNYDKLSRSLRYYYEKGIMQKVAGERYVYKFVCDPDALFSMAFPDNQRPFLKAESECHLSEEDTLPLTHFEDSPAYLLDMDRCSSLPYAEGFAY
Sequence of HSF1 (Q00613 whole entry): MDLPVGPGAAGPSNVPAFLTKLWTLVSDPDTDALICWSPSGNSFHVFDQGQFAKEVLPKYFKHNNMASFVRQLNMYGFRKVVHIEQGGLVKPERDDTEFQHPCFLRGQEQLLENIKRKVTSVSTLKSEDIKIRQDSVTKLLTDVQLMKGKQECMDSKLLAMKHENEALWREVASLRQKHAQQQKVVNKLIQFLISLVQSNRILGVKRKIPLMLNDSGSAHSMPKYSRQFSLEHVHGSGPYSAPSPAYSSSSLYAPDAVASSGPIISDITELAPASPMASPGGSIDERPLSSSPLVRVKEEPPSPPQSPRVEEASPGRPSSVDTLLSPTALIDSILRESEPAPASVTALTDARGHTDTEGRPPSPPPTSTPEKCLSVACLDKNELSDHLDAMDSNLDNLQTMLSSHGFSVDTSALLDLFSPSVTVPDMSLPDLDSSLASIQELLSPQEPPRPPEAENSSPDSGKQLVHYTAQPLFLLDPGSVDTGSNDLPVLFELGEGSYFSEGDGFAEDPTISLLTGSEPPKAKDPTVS
Sequence of ELF1 (P32519 whole entry): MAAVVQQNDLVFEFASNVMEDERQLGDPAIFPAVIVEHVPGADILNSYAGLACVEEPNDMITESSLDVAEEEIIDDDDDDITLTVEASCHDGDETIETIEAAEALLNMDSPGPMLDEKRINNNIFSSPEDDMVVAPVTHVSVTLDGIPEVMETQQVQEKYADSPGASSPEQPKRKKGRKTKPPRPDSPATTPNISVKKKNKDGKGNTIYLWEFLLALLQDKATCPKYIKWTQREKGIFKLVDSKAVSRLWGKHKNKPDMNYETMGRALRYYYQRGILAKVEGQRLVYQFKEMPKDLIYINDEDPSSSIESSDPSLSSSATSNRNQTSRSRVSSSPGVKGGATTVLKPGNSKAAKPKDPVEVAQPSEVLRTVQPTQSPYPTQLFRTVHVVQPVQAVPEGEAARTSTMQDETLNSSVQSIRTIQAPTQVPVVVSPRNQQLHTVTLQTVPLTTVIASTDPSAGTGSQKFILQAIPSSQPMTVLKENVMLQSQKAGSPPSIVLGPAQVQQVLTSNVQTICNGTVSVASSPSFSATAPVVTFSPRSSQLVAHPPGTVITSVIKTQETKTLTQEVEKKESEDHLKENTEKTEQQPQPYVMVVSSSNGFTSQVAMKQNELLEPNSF
Sequence of CRX (O43186 whole entry): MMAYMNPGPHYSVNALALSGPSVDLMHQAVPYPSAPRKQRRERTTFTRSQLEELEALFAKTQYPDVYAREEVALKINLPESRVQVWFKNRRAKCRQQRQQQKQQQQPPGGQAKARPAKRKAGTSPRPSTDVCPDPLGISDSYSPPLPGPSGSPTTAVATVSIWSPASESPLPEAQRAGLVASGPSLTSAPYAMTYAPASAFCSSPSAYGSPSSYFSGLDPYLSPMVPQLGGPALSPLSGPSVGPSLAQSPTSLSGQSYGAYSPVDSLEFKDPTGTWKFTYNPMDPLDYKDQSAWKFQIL
Sequence of ETV1 (P50549 whole entry): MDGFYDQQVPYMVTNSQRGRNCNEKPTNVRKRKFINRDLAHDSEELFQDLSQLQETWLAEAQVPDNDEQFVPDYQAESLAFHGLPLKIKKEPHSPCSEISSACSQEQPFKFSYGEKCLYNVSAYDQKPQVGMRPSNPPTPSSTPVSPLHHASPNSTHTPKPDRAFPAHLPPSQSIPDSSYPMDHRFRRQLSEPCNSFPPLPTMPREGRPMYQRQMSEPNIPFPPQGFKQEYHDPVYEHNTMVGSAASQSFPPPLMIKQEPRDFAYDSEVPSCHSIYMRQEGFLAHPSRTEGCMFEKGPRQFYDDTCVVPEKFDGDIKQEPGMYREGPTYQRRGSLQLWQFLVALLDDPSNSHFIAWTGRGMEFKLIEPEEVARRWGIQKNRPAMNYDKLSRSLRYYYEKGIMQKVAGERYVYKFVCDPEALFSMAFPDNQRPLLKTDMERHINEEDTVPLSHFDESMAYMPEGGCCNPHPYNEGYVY
Sequence of SPIB (Q01892 whole entry): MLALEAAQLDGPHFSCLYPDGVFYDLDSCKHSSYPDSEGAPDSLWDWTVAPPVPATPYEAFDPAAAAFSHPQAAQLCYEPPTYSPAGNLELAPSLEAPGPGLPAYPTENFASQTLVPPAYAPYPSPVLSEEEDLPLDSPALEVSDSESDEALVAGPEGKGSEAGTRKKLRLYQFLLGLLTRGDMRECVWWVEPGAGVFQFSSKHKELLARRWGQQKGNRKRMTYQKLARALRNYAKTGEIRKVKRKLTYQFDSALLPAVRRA
Sequence of ELF4 (Q99607 whole entry): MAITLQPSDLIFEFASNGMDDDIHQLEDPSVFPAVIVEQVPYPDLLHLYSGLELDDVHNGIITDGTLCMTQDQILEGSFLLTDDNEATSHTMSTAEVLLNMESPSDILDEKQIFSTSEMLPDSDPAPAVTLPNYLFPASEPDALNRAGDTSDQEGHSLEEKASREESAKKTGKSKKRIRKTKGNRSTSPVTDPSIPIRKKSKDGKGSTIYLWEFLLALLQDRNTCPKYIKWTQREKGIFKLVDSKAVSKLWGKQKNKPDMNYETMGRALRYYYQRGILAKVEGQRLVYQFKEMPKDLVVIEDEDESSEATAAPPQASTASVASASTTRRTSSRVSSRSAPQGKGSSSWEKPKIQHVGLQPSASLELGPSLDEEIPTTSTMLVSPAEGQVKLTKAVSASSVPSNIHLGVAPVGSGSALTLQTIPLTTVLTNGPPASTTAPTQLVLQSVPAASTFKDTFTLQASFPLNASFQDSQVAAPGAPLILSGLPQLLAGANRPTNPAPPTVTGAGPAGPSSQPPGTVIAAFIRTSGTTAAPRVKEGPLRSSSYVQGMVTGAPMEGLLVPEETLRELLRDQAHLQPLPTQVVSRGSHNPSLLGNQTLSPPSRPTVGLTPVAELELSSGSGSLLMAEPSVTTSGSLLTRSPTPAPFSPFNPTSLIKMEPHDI

For TCCGGT, the binding signal (FLI1) was 3.61 fold enrichment (6-mer frequency, TF over GST control), the binding signal (ELK1) was 3.83 fold enrichment (6-mer frequency, TF over GST control) and the binding signal (GABPA) was 3.5 fold enrichment (6-mer frequency, TF over GST control). The binding signal (ERG) was 4.63 fold enrichment (6-mer frequency, TF over GST control), the binding signal (ELF1) was 3.46 fold enrichment (6-mer frequency, TF over GST control) and the binding signal (EHF) was 3.67 fold enrichment (6-mer frequency, TF over GST control). The binding signal (SPI1) was 3.58 fold enrichment (6-mer frequency, TF over GST control), the binding signal (SPIB) was 3.58 fold enrichment (6-mer frequency, TF over GST control) and the binding signal (ELK3) was 4.4 fold enrichment (6-mer frequency, TF over GST control). The binding signal (FEV) was 6.6 fold enrichment (6-mer frequency, TF over GST control), the binding signal (ETV5) was 3.98 fold enrichment (6-mer frequency, TF over GST control) and the binding signal (HSF1) was 1.09 fold enrichment (6-mer frequency, TF over GST control). The binding signal (SPIC) was 3.59 fold enrichment (6-mer frequency, TF over GST control), the binding signal (ELF4) was 3.32 fold enrichment (6-mer frequency, TF over GST control) and the binding signal (ELK4) was 3.14 fold enrichment (6-mer frequency, TF over GST control). For the same sequence, the binding signal (ETV2) was 3.65 fold enrichment (6-mer frequency, TF over GST control), the binding signal (ELF3) was 3.41 fold enrichment (6-mer frequency, TF over GST control) and the binding signal (CRX) was 1.04 fold enrichment (6-mer frequency, TF over GST control). For the same sequence, the binding signal (ETV1) was 3.87 fold enrichment (6-mer frequency, TF over GST control).
